Measured values published in PubChem BioAssay AID1159580 (chemical genetic matrix, 2015).
Hit rate of the full screen: of about 5,500 compounds, about 2,000 (36%) were called active. About 18% were inconclusive and are not listed. Cut-off read from the data, not from the text of the source: active = normalized growth mostly below about 0.91 (no sharp cut-off); inconclusive = no clear call, values can overlap the other calls; inactive = mostly above about 0.92. The list shows a part of the results.

Test: chemical genetic growth profiling, strain panel (AID 1159580);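 note: tested at 20 µM; growth read once vehicle control cultures reached saturation at 30 °C; 1 = growth at the plate median or of vehicle wells; lower values mean less growth of the strain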
Conditions: growth OD
[1] = S. cerevisiae deletion strains, locus YBR021W, strain FUR4, hits give low values
[2] = S. cerevisiae deletion strains, locus YBR229C, strain ROT2, hits give low values
[3] = S. cerevisiae deletion strains, locus YCL029C, strain bik1, hits give low values
[4] = S. cerevisiae deletion strains, locus YDL035C, strain GPR1, hits give low values
[5] = S. cerevisiae deletion strains, locus YDL074C, strain BRE1, hits give low values
[6] = S. cerevisiae deletion strains, locus YDL101C, strain DUN1, hits give low values
[7] = S. cerevisiae deletion strains, locus YDL185W, strain tfp1, hits give low values
[8] = S. cerevisiae deletion strains, locus YDL192W, strain arf1, hits give low values
[9] = S. cerevisiae deletion strains, locus YDR101C, strain arx1, hits give low values
[10] = S. cerevisiae deletion strains, locus YDR150W, strain NUM1, hits give low values
[11] = S. cerevisiae deletion strains, locus YDR162C, strain NBP2, hits give low values
[12] = S. cerevisiae deletion strains, locus YDR318W, strain mcm21, hits give low values
[13] = S. cerevisiae deletion strains, locus YDR388W, hits give low values
[14] = S. cerevisiae deletion strains, locus YDR502C, strain sam2, hits give low values
[15] = S. cerevisiae deletion strains, locus YEL061C, strain CIN8, hits give low values
[16] = S. cerevisiae deletion strains, locus YER110C, hits give low values
[17] = S. cerevisiae deletion strains, locus YER155C, strain BEM2, hits give low values
[18] = S. cerevisiae deletion strains, locus YER167W, strain BCK2, hits give low values
[19] = S. cerevisiae deletion strains, locus YGL078C, strain dbp3, hits give low values
[20] = S. cerevisiae deletion strains, locus YGL086W, strain mad1, hits give low values
[21] = S. cerevisiae deletion strains, locus YGL248W, strain PDE1, hits give low values
[22] = S. cerevisiae deletion strains, locus YGR135W, strain pre9, hits give low values
[23] = S. cerevisiae deletion strains, locus YGR229C, strain SMI1, hits give low values
[24] = S. cerevisiae deletion strains, locus YGR252W, strain gcn5, hits give low values
[25] = S. cerevisiae deletion strains, locus YHR030C, strain SLT2, hits give low values
[26] = S. cerevisiae deletion strains, locus YHR079C, strain IRE1 (second series), hits give low values
[27] = S. cerevisiae deletion strains, locus YHR094C, strain hxt1, hits give low values
[28] = S. cerevisiae deletion strains, locus YHR129C, strain ARP1, hits give low values
[29] = S. cerevisiae deletion strains, locus YHR200W, strain rpn10, hits give low values
[30] = S. cerevisiae deletion strains, locus YIL066C, strain RNR3, hits give low values
[31] = S. cerevisiae deletion strains, locus YIL073C, strain SPO22, hits give low values
[32] = S. cerevisiae deletion strains, locus YIL125W, strain kgd1, hits give low values
[33] = S. cerevisiae deletion strains, locus YIR030C, strain dcg1, hits give low values
[34] = S. cerevisiae deletion strains, locus YJL095W, strain BCK1, hits give low values
[35] = S. cerevisiae deletion strains, locus YJL134W, strain LCB3, hits give low values
[36] = S. cerevisiae deletion strains, locus YJL168C, strain set2, hits give low values
[37] = S. cerevisiae deletion strains, locus YJL187C, strain SWE1 (second series), hits give low values
[38] = S. cerevisiae deletion strains, locus YJR043C, strain POL32, hits give low values
[39] = S. cerevisiae deletion strains, locus YKL009W, strain mrt4, hits give low values
[40] = S. cerevisiae deletion strains, locus YKL068W, hits give low values
[41] = S. cerevisiae deletion strains, locus YKL085W, strain MDH1 (second series), hits give low values
[42] = S. cerevisiae deletion strains, locus YKL085W, strain MDH1, hits give low values
[43] = S. cerevisiae deletion strains, locus YKR001C, strain vps1, hits give low values
[44] = S. cerevisiae deletion strains, locus YLR039C, strain RIC1, hits give low values
[45] = S. cerevisiae deletion strains, locus YLR058C, strain SHM2, hits give low values
[46] = S. cerevisiae deletion strains, locus YLR102C, strain apc9, hits give low values
[47] = S. cerevisiae deletion strains, locus YLR268W, strain sec22, hits give low values
[48] = S. cerevisiae deletion strains, locus YLR371W, strain rom2, hits give low values
[49] = S. cerevisiae deletion strains, locus YLR418C, strain cdc73, hits give low values
[50] = S. cerevisiae deletion strains, locus YML016C, strain PPZ1, hits give low values
[51] = S. cerevisiae deletion strains, locus YML032C, strain rad52, hits give low values
[52] = S. cerevisiae deletion strains, locus YML124C, strain tub3, hits give low values
[53] = S. cerevisiae deletion strains, locus YMR078C, strain ctf18, hits give low values
[54] = S. cerevisiae deletion strains, locus YMR223W, strain ubp8, hits give low values
[55] = S. cerevisiae deletion strains, locus YMR307W, strain GAS1, hits give low values
[56] = S. cerevisiae deletion strains, locus YNL067W, strain RPL9B, hits give low values
[57] = S. cerevisiae deletion strains, locus YNL153C, strain GIM3, hits give low values
[58] = S. cerevisiae deletion strains, locus YNL233W, strain BNI4, hits give low values
[59] = S. cerevisiae deletion strains, locus YNL250W, strain rad50, hits give low values
[60] = S. cerevisiae deletion strains, locus YNL271C, strain bni1, hits give low values
[61] = S. cerevisiae deletion strains, locus YNL298W, strain CLA4, hits give low values
[62] = S. cerevisiae deletion strains, locus YNL307C, strain MCK1, hits give low values
[63] = S. cerevisiae deletion strains, locus YNR052C, strain pop2, hits give low values
[64] = S. cerevisiae deletion strains, locus YOL006C, strain TOP1, hits give low values
[65] = S. cerevisiae deletion strains, locus YOL012C, strain htz1
[66] = S. cerevisiae deletion strains, locus YOL147C, strain pex11, hits give low values
[67] = S. cerevisiae deletion strains, locus YOR061W, strain CKA2, hits give low values
[68] = S. cerevisiae deletion strains, locus YOR069W, strain VPS5, hits give low values
[69] = S. cerevisiae deletion strains, locus YOR136W, strain idh2, hits give low values
[70] = S. cerevisiae deletion strains, locus YOR144C, strain elg1, hits give low values
[71] = S. cerevisiae deletion strains, locus YOR184W, strain ser1, hits give low values
[72] = S. cerevisiae deletion strains, locus YOR316C, strain cot1, hits give low values
[73] = S. cerevisiae deletion strains, locus YPR119W, strain clb2, hits give low values
[74] = S. cerevisiae deletion strains, locus YPR141C, strain kar3, hits give low values
[75] = S. cerevisiae deletion strains, locus YPR163C, strain tif3, hits give low values
[76] = S. cerevisiae deletion strains, locus YPR167C, strain met16, hits give low values
[77] = S. cerevisiae deletion strains, strain wtn01, hits give low values
[78] = S. cerevisiae deletion strains, locus YKL190W, strain CNB1, hits give low values
[79] = S. cerevisiae deletion strains, locus YLR330W, strain CHS5, hits give low values

Measured: normalized growth

COc1c(CC=C(C)C)c2c(c3oc(=O)c(-c4ccc(O)cc4)c(O)c13)C=CC(C)(C)O2
active: [3] 0.841 | [5] 0.687 | [8] 0.875 | [12] 0.896 | [17] 0.752 | [23] 0.722 | [28] 0.899 | [29] 0.908 | [34] 0.74 | [43] 0.869 | [47] 0.853 | [48] 0.769 | [49] 0.649 | [51] 0.896 | [62] 0.677 | [66] 0.902 | [71] 0.476 | [75] 0.84
inactive: [1] 0.918 | [2] 1.01 | [4] 0.918 | [6] 0.964 | [7] 1.03 | [9] 0.92 | [10] 1.03 | [11] 0.875 | [13] 0.975 | [14] 0.94 | [15] 0.968 | [16] 0.986 | [18] 0.951 | [19] 1 | [20] 0.937 | [21] 0.921 | [22] 0.989 | [24] 1.02 | [25] 0.974 | [26] 0.979 | [27] 0.976 | [30] 0.903 | [31] 0.952 | [32] 0.957 | [33] 0.953 | [35] 1.01 | [36] 0.961 | [37] 0.945 | [38] 0.947 | [39] 0.985 | [40] 1.01 | [41] 0.958 | [42] 0.958 | [44] 0.889 | [45] 0.912 | [46] 0.978 | [50] 0.992 | [52] 0.983 | [53] 0.98 | [54] 0.925 | [55] 0.773 | [56] 0.97 | [57] 0.922 | [58] 0.881 | [59] 1.04 | [60] 0.998 | [61] 0.989 | S. cerevisiae deletion strains, locus YNL322C, strain KRE1, hits give low values 0.972 | [63] 0.917 | [64] 0.779 | [65] 0.812 | [67] 0.982 | [68] 0.997 | [69] 0.934 | [70] 0.968 | [72] 0.976 | [73] 0.977 | [74] 1 | [76] 0.938 | [77] 0.905

COc1ccc(-c2c(O)c3cc4c(c(CC=C(C)C)c3oc2=O)OC(C)(C)CC4)cc1
inactive: [1] 1.01 | [2] 0.996 | [3] 1.02 | [4] 1.01 | [5] 1.03 | [6] 1.01 | [7] 1.03 | [8] 1.03 | [9] 1.01 | [10] 1.01 | [11] 0.993 | [12] 1.01 | [13] 1.02 | [14] 1.02 | [15] 1.01 | [16] 1.03 | [17] 1.01 | [18] 1.01 | [19] 1.01 | [20] 1.03 | [21] 1 | S. cerevisiae deletion strains, locus YGR078C, strain PAC10, hits give low values 1.01 | [22] 1.03 | [23] 1.02 | [24] 1.02 | [25] 1.01 | [26] 1.01 | [27] 1.02 | [28] 1.01 | [29] 1 | [30] 1.01 | [31] 1.06 | [32] 1.02 | [33] 1.01 | [34] 1.01 | [35] 1.01 | [36] 1.02 | [37] 1.01 | [38] 1.01 | [39] 1.11 | [40] 1.01 | [41] 1.01 | [42] 1.01 | [78] 1 | [43] 1.02 | [44] 1.02 | [45] 1.01 | [46] 1.01 | S. cerevisiae deletion strains, locus YLR262C, strain YPT6, hits give low values 1.07 | [47] 1.02 | [79] 1.02 | S. cerevisiae deletion strains, locus YLR342W, strain FKS1 (second series), hits give low values 1.02 | [48] 1.02 | [49] 1.01 | [50] 1.01 | [51] 1.02 | [52] 1.01 | [53] 1.02 | [54] 1.01 | S. cerevisiae deletion strains, locus YMR263W, strain SAP30, hits give low values 1.01 | [55] 1.08 | [56] 1.01 | S. cerevisiae deletion strains, locus YNL128W, strain TEP1, hits give low values 1 | [57] 1 | [58] 1 | [59] 1.02 | [60] 1.01 | [61] 1.01 | [62] 1.02 | [63] 1.02 | [64] 1.17 | [65] 1.44 | [66] 1 | [67] 1 | [68] 1.01 | [69] 1.02 | [70] 0.999 | [71] 0.993 | [72] 1.02 | S. cerevisiae deletion strains, locus YPL241C, strain CIN2, hits give low values 1.01 | [73] 1.02 | [74] 1.02 | [75] 1.01 | [76] 1.01 | [77] 1.01

COc1c(CC=C(C)C)c2c(c3oc(=O)c(-c4ccc(OC(C)=O)cc4)c(OC(C)=O)c13)C=CC(C)(C)O2
inactive: S. cerevisiae deletion strains, locus YAL013W, strain DEP1, hits give low values 0.996 | [1] 0.986 | [2] 1.03 | [3] 1.02 | [4] 1.04 | [5] 1.08 | [6] 1.03 | [7] 1.02 | [8] 1.05 | [9] 1.01 | [11] 1.04 | [12] 1.02 | [13] 1.02 | [14] 1.03 | [16] 1.01 | [17] 1.01 | [18] 1.02 | [19] 1 | [20] 1.03 | [21] 1.08 | [22] 1.02 | [24] 1.1 | [26] 1.02 | [27] 1 | [28] 1 | [29] 1.03 | [30] 1.02 | [31] 1.06 | [32] 1.02 | [33] 0.996 | [34] 1.12 | [35] 1.01 | [36] 0.997 | [37] 1.03 | [38] 1.07 | S. cerevisiae deletion strains, locus YJR075W, strain HOC1, hits give low values 1.03 | [40] 0.995 | [41] 1.01 | [42] 1.01 | [78] 0.997 | [43] 1.05 | [44] 1.12 | [45] 1.04 | [46] 1 | [47] 1.04 | [79] 1.02 | [48] 1.05 | [49] 1.08 | [50] 1.03 | [51] 1.01 | [52] 0.994 | [53] 1 | [54] 1.03 | [55] 1.15 | [56] 1 | [57] 1.03 | [58] 1.06 | [59] 0.989 | [60] 1.01 | [61] 1.01 | [62] 1 | [63] 1.01 | [64] 1.17 | [65] 1.04 | [66] 1.02 | [67] 1.02 | [68] 1.02 | [69] 1 | [70] 1.01 | [71] 1.04 | [72] 1.01 | [73] 1 | [74] 1 | [75] 1.02 | [76] 1 | [77] 1.04 | S. cerevisiae strains, strain wild type, hits give low values 1.02
